The campaign covered roughly 64,000 compounds. Fewer than 10 were called active. Only a sample is shown. Unmarked numbers belong to inactive results.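 Rule for the calls: active = activation factor of at least 2 at 20 µM, relative to controls; inactive = the rest.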

Alkaline phosphatase, tissue-nonspecific isozyme (Homo sapiens), sequence (P05186 whole entry, looked up): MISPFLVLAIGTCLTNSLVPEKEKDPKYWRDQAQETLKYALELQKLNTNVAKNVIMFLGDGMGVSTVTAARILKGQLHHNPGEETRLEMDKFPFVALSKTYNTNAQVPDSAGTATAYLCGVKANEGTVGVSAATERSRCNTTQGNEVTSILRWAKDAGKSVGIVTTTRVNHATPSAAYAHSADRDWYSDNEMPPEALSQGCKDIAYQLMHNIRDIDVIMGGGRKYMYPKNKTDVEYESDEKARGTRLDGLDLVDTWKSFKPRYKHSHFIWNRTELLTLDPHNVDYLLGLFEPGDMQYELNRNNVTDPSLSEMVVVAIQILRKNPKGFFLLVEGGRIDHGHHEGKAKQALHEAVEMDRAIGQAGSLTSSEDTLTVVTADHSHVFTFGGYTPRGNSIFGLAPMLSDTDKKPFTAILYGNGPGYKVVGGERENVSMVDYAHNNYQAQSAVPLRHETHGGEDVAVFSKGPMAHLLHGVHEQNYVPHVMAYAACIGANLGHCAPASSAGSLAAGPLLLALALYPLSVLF

The test addresses Alkaline phosphatase, tissue-nonspecific isozyme (Homo sapiens) (UniProt P05186). Put plainly: stimulation of alkaline phosphatase TNAP activity – biochemical, luminescent, intermediate phosphate acceptor level, primary screen (AID 813). The note with it: purified TNAP, CDP-star luminescence, 100 mM DEA, 30 min; at 20 µM; hits give high values; scale: 0 levamisole-inhibited, 1 vehicle-only enzyme.
`O=C(OCCO)c1cc(Cl)c(C(=O)OCCO)cc1Cl`: the activation factor was 0.9.

With `CC1CCN(c2nc3c(c(=O)[nH]c(=O)n3C)n2CCCc2ccccc2)CC1`, the activation factor was 1.

Turning to `CCC1=[N+]([O-])C(C)(/C(C)=N\O)N(O)C1(C)C` (stereo unspecified), the activation factor was 1.

Take `O=C(NC1CCCCC1)c1ccc2c(=O)n(CC3CCCO3)c(=O)[nH]c2c1` (stereo unspecified): the activation factor was 1.

Turning to `O=C(OC(C(=O)NC1CCCC1)c1ccc(F)cc1)c1ccno1` (stereo unspecified), the activation factor is 0.9.

As for `Cc1ccc(S(=O)(=O)c2c(N)n(C)c3nc4ccccc4nc23)cc1`, the activation factor is 0.9.

As to `COc1ccc(S(=O)(=O)N2CCCC(C(=O)N3CCN(C)CC3)C2)cc1C` (stereo unspecified), the activation factor is 1.

For `Cc1cc(Nc2ccccc2)n(CCC#N)n1`, the activation factor was 1.

On to `CN(C)Cc1c(O)ccc2occ(C(O)c3ccccc3)c12` (stereo unspecified), for which the activation factor was 0.9.

For the compound `COc1ccc(-n2c(SCC(=O)Nc3ccc4c(c3)OCO4)nnc2C(C)N2CCCCC2)cc1` (stereo unspecified), the activation factor is 1.

With `CCOc1ccc(CCNC(=O)C(CC)n2nc(C)n3c(cc4sccc43)c2=O)cc1OCC` (stereo unspecified), the activation factor is 1.

Regarding `CCn1c(=O)cc(O)c2ccccc21`, the activation factor was 1.

For the compound `CCOC(=O)c1sc(NC(=O)c2cc(S(=O)(=O)N3CCOCC3)ccc2C)nc1C`, the activation factor is 0.9.

As for `CCOc1ccc(N(CC(=O)OC)S(=O)(=O)c2c(C)noc2C)cc1`, the activation factor is 0.9.

For the compound `CC1(C)CC(=O)C=C(NC2CC(C)(C)NC(C)(C)C2)C1`, the activation factor is 0.9.

On to `Cc1nn(C)c(C)c1S(=O)(=O)N1CCc2ccccc21`, for which the activation factor was 1.

For `COc1cc(C(O)c2nc3ccccc3n2C)cc(OC)c1OC` (stereo unspecified), the activation factor is 0.9.

On to `COc1ccc(CCn2nnnc2C(c2ccccc2)N2CCN(C)CC2)cc1OC` (stereo unspecified), for which the activation factor is 1.

Regarding `CC(C)(CNCC(O)c1ccccc1)N1CCOCC1` (stereo unspecified), the activation factor is 0.9.

For the compound `NC(=O)c1ccsc1NC(=O)c1ccco1`, the activation factor was 0.8.

Regarding `Cc1cc(C)nc(NC2=NCC(=O)N2c2ccc(Cl)cc2)n1`, the activation factor is 0.9.

For `CCOC(=O)Cn1c(N)c(C(=O)OC)sc1=S`, the activation factor is 0.9.

Turning to `CC(C)OCCCNc1nc2c(c(=O)n(Cc3ccccc3F)c(=O)n2C)n1C`, the activation factor was 0.9.

With `O=C(CNC(=O)c1ccco1)OCC(=O)c1ccccc1`, the activation factor is 0.9.

Consider `Cc1ccccc1CSc1nnc(-c2cccnc2)n1N`, for which the activation factor was 0.9.

For `O=C(CCCOc1ccccc1)Nc1cccc(C(=O)O)c1`, the activation factor was 1.

With `Cc1ccc(S(=O)(=O)NC(C)C(=O)Nc2ccccc2C(=O)N2CCCC2)cc1` (stereo unspecified), the activation factor is 0.9.

Consider `Cn1c(=NC(=O)c2ccco2)sc2cccc(F)c21`, for which the activation factor is 0.9.

As to `CCCNC(=O)C1CC(=O)N(c2ccc(OCC(=O)Nc3cccc(C)c3C)cc2)C1` (stereo unspecified), the activation factor is 1.

In the case of `CCc1c(C)c2c(C)[nH]nc2oc1=O`, the activation factor was 0.8.

For `C=CCn1c(C2CC(=O)N(c3ccc(C)cc3)C2)nc2ccccc21` (stereo unspecified), the activation factor is 0.9.

As for `COc1cc(C2C(C(=O)c3sc(C)nc3C)=C(O)C(=O)N2CCN(C)C)cc(OC)c1OC` (stereo unspecified), the activation factor was 0.9.

With `CC(C)c1cc(C(=O)O)on1`, the activation factor was 1.

For `COc1cccc(N(C(=O)c2ccn[nH]2)C2(C(=O)Nc3c(C)cccc3C)CCCCC2)c1`, the activation factor was 2.8 (active).

As for `CCN(CC)c1ccc2cc(C(=O)O)c(=O)oc2c1`, the activation factor was 1.

As to `Cc1ccc(N2C(=O)c3oc4ccccc4c(=O)c3C2c2cccnc2)nc1` (stereo unspecified), the activation factor was 0.9.

For the compound `CCOC(=O)c1c(C2CC2)csc1NC(=O)CSCc1c(C)noc1C`, the activation factor is 0.9.

Consider `OCCCN1c2ccccc2Nc2nnc(-c3ccccc3)cc21`, for which the activation factor was 4.3 (active).

Consider `Cc1cc(N2C(=O)C(=O)/C(=C(/O)c3ccccc3)C2c2cccc(Br)c2)no1` (stereo unspecified), for which the activation factor is 1.

On to `Cc1cc(=O)n2c3c(cccc13)CCC2`, for which the activation factor was 0.9.

For the compound `CCOC(=O)c1c(N)c(C#N)nn1-c1ccccc1C(=O)OC`, the activation factor was 0.8.

In the case of `CC(=O)N1CCN(CCN=CC2=C(O)CC(C)(C)CC2=O)CC1`, the activation factor is 0.9.

For the compound `CC1Cc2nc(SCC(=O)Nc3ccccc3F)n(C)c(=O)c2S1` (stereo unspecified), the activation factor was 1.

For `CC(C)c1ccc(NC(=O)NC2CCCCC2)cc1`, the activation factor was 0.9.

Turning to `CCOC(=O)CNC(=O)c1nn(-c2cccc(OC)c2)c(=O)c2ccccc12`, the activation factor is 0.9.

Regarding `Cc1cc2cc(CNC(=O)c3ccc(S(=O)(=O)N4CCOCC4)cc3)ccc2[nH]1`, the activation factor is 1.

As to `O=C(CC1(O)C(=O)N(CN2CCOCC2)c2ccccc21)c1ccccc1` (stereo unspecified), the activation factor was 0.9.

In the case of `CC1(C)Cc2c(C#N)c(SCc3nc4ccccc4[nH]3)nc(N3CCOCC3)c2CO1`, the activation factor was 1.

Regarding `CCC(=O)N1c2ccc(S(=O)(=O)CCC(=O)N3CCN(c4ccccc4)CC3)cc2CC1C` (stereo unspecified), the activation factor is 0.9.

For the compound `CCOC(=O)c1cccc(NC(=O)CCn2nnc3ccccc32)c1`, the activation factor was 0.9.

For the compound `CCn1c(=N)n(CC(=O)c2cccc(OC)c2)c2ccccc21`, the activation factor was 1.

Regarding `O=C(O)c1cc(S(=O)(=O)N2CCCCCC2)c(Cl)cc1Cl`, the activation factor is 1.

As to `COc1ccc2occ(C(=O)c3ccc(N=C(C)N(C)C)cc3)c2c1`, the activation factor was 0.9.

Regarding `O=C(COc1ccccc1Cl)Nn1cnnc1`, the activation factor was 0.9.

In the case of `COc1ccc(C)cc1-n1nnnc1SCC(=O)c1cc(C)n(Cc2ccco2)c1C`, the activation factor was 0.8.

As to `Cc1cc(N2CCCC2=O)cc(C)c1S(N)(=O)=O`, the activation factor was 0.9.

Take `CCc1cccc(C)c1NC(=O)CSc1nnc(-c2ccco2)n1N`: the activation factor was 1.1.

Take `Cc1ccc(C(=O)O)cc1S(=O)(=O)NCC1CCCO1` (stereo unspecified): the activation factor was 0.9.

In the case of `O=c1cccc(-c2ccc(Br)cc2)o1`, the activation factor was 0.9.

For the compound `N=c1c2c3c(sc2ncn1CCCN1CCOCC1)CCCCC3`, the activation factor is 0.9.

For `O=C(CN(Cc1ccccc1)C(=O)c1ccc2c(c1)OCCO2)NCc1ccc2c(c1)OCO2`, the activation factor is 0.9.

Regarding `Cc1ccc(C)n1C(Cc1ccccc1)C(=O)O` (stereo unspecified), the activation factor was 0.8.

Take `COc1cccc(N2CC(C(=O)Nc3c(C)cccc3C)CC2=O)c1` (stereo unspecified): the activation factor is 1.

Turning to `COC(=O)[C@H](Cc1ccccc1)NC(=O)Nc1ccc(S(N)(=O)=O)cc1`, the activation factor is 0.9.

On to `COC(=O)c1cc(NC2c3ccccc3C(=O)N2c2ccc(Cl)cn2)cc(C(=O)OC)c1` (stereo unspecified), for which the activation factor was 0.9.

Take `COc1ccc2nc(NC3=NCN(CC4CCCO4)CN3)nc(C)c2c1` (stereo unspecified): the activation factor is 0.9.

With `O=S(=O)(O)c1nc2ccccc2n1Cc1ccc(Cl)cc1Cl`, the activation factor is 0.9.

For `Cc1coc2c(O)cc3c(c12)OC1(N2CCCCC2)C(=O)NCCCC31` (stereo unspecified), the activation factor was 0.9.

As to `COc1ccc(C2C3=C(OC(C)=O)c4ccccc4C3=Nc3c2c(=O)n(C)c(=O)n3C)cc1` (stereo unspecified), the activation factor is 0.8.

With `CCOC(=O)N1CCN(C(=O)c2ccc3nc4cc(Cl)ccc4c(=O)n3c2)CC1`, the activation factor is 0.9.

For `CC1CN(C(=O)CN2C(=O)NC(C)(c3ccccc3)C2=O)CC(C)O1` (stereo unspecified), the activation factor is 0.9.
